Compound activity (PubChem)
KB-V1 cytotox – qHTS assay for MDR1-selective chemotherapeutics: Primary screen using the drug-selected MDR subline cells KB-V1. actives 3.4% (n = 400,000). Potency, µM (highest dose often 46.1 µM), actives largely listed as cytotoxic. KB-V1 MDR cells viability, CellTiter-Glo, 72 h; note: potency is the fitted concentration of half-maximal effect; nearly all actives have a fitted effect of over 60% in size
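Cytotoxicity via CellTiter-Glo luminescence after 72 h compound exposure at 37 degrees C. Cells: drug-selected KB-V1 line, DMEM phenol-red free plus 10% FBS. Compounds tested at multiple concentrations; normalized data fitted to concentration-effect curves.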
HT1080-NT tox – qHTS for induction of synthetic lethality in tumor cells producing 2HG: qHTS for the HT-1080-NT fibrosarcoma cell line | actives 1.6% (n = 360,000) | AID 686970, 2013 | HT-1080-NT fibrosarcoma viability, CellTiter-Glo ATP luminescence, 48 h | Potency, µM (series often up to 46.1 µM), inactives show at the top dose activity, negative = less viability, most hits filed as cytotoxic;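 note: NT is the 2HG producing partner of a matched IDH1 knockdown line; potency is the fitted concentration of half-maximal effect; 0% = DMSO-treated cells and -100% = media-only wells without cells; nearly all actives have a fitted effect of over 55% in size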
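Read-out is CellTiter-Glo luminescence after 10 minutes at room temperature, following 48 hours' compound treatment of HT-1080-NT cells (750 cells/well, RPMI, 5% FBS, 37 degrees C).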
HT1080 IDH1KD tx – qHTS for induction of synthetic lethality in tumor cells producing 2HG: qHTS for the HT-1080-IDH1KD cell line | HT-1080 IDH1 knockdown viability, ATP luminescence, 48 h | actives 2% (n = 360,000) | Potency, µM (highest dose often 46.1 µM), for inactives: at the top dose activity, negative = toxicity, most hits filed as cytotoxic;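 note: potency is the fitted concentration of half-maximal effect; 0% = DMSO wells and -100% = cell-free medium wells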
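Luminescent ATP read-out (CellTiter-Glo, 10 min at room temperature) after 48 h compound exposure at 37 °C gave viability of IDH1-knockdown HT-1080 cells. Activity was normalised to DMSO and cell-free wells, then fitted as concentration-response curves.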
IL1B secr inh – qHTS for Inhibitors of Inflammasome Signaling: IL-1-beta AlphaLISA Primary Screen; activity change, % at 57.5 µM; THP-1 LPS/ATP IL-1B secretion, AlphaLISA, 16 h; active compounds read low; AID 743279, 2014; actives 4.7% (n = 360,000); in the data active = activity change below about -50%; inconclusive = mostly about -30% to -49%
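Secreted IL-1B measured by AlphaLISA bead assay after 16 h compound exposure of THP-1 cells; compounds (final up to 57.5 uM) added 1 h before LPS (250 ng/mL) and ATP (1.25 mM) stimulation; lower signal means less secretion.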
KB-3-1 tox – qHTS assay for MDR1-selective chemotherapeutics: Primary screen using the parental adenocarcinoma cell KB-3-1. KB-3-1 viability, CellTiter-Glo ATP luminescence, 72 h. Potency, µM (highest dose often 46.1 µM), most hits filed as cytotoxic. actives 1.4% (n = 400,000). AID 1347075, 2019; note: potency is the fitted concentration of half-maximal effect; nearly all actives have a fitted effect of over 60% in size
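Viability of parental KB-3-1 cells, measured by CellTiter-Glo luminescence, followed a 72 h incubation at 37 °C with pinned compounds in phenol-red-free DMEM containing 10% FBS.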
The depositor's hits bear a star; i = inactive; ? = inconclusive; nt = no result shown; [ ] = dose if it differs, or a comment. This is a sample that favours compounds with a hit; in the whole collection about 8.8% have one here. Unless noted, calls come from the whole dose curve; as a rule, active = well fitted curve in the direction sought with a large enough effect; inconclusive = small, poorly fitted or top-dose-only effect, or another doubt; inactive = no such curve, though single readings can be large; an effect the other way counts as inactive or inconclusive. Unless noted, % is set by controls: 0 for no effect and ±100 for the full control effect.

SMILES | KB-V1 cytotox | HT1080-NT tox | HT1080 IDH1KD tx | IL1B secr inh | KB-3-1 tox
CCOc1cc(/C=N/O)cc(Br)c1OCc1ccc(Cl)cc1 | i | ? | ? | -77.8* | i
CCN(c1ccccc1)S(=O)(=O)c1ccc(Cl)c(C(=O)NCc2ccco2)c1 | nt | 6.0% | 10.3% | 2.6 | nt
CC(=O)c1sc(Nc2ccccn2)nc1C | ? | -9.3% | -11.0% | 9.5 | 14.6µM*
CCOC(=O)c1c(-c2ccccc2)oc2ccc(O)c(CN(C)C)c12 | ? | ? | ? | ? | i
O=C(CNc1ccc(F)cc1)N/N=C/c1c(O)ccc2ccccc12 | i | ? | 10.3µM* | 177.0 | ?
COC(=O)C1C(C(=O)OC)C1(c1ccccc1)c1ccccc1 (stereo not given) | i | 0.6% | -7.3% | -6.2 | i
COc1cccc(C=NCCCN=Cc2cccc(OC)c2O)c1O | ? | -1.5% | -5.2% | 0.0 | i
O=C(COC(=O)CNS(=O)(=O)/C=C/c1ccccc1)Nc1cccc2ccccc12 | i | -5.4% | -12.1% | 15.7 | i
Clc1ccc(COc2cccc(CNCc3ccncc3)c2)cc1 | 6.51µM* | -13.7% | -26.8% | -15.2 | ?
CCOC(=O)c1c(C)oc2nc(C)nc(N3CCN(c4cccc(C(F)(F)F)c4)CC3)c12 | 16.4µM* | nt | nt | nt | ?
CC1CCN(C(=O)c2ccc(S(=O)(=O)Cc3cccc(F)c3)c([N+](=O)[O-])c2)CC1 | ? | -11.1% | -7.8% | -86.1* | i
CN(C)CCNc1nc2sc3c(c2c(=O)n1-c1ccc(F)cc1)CCCCC3 | i | 23.1µM* | ? | -53.8* | i
CC(NCC(O)COC1CCC(C(C)(C)C)CC1)c1ccccc1 (stereo not given) | i | -22.3% | -6.7% | -67.2* | i
N#CC1=C(N)SC2(CCCCC2)SC1c1ccccc1 (stereo not given) | i | 21.6% | 14.1% | 5.9 | i
COc1ccc(C(=O)Nc2ccc(N3CCN(C(=O)c4cccs4)CC3)cc2)cc1Br | i | -19.1% | -27.2% | -23.1 | i
CNc1cncc(-c2ccc(CN3CCOCC3)cc2)n1 | ? | -6.8% | -9.6% | 23.4 | ?
CCNC(=O)/C(C#N)=C/c1c(N2CCN(c3ccc(OC)cc3)CC2)nc2c(C)cccn2c1=O | i | -19.4% | -4.3% | -61.6* | i
CCCCC(=O)NC(c1ccc(N(CC)CC)cc1)c1ccc2cccnc2c1O (stereo not given) | ? | ? | ? | 136.0 | 4.61µM*
Cc1ccccc1CSc1ccc(-c2cccs2)nn1 | i | nt | nt | nt | i
Cc1ccc(C2CC(c3ccccc3)=NN2C(=S)Nc2ccccc2)o1 (stereo not given) | 5.17µM* | ? | ? | -8.7 | 5.8µM*
O/N=C/c1ccccc1OCc1ccccc1F | ? | -8.5% | -6.6% | ? | i
COc1ccc(CN2CCC(CO)(CCOc3ccccc3)CC2)c(OC)c1C | i | ? | ? | -104.3* | i
C=CCOC(=O)C1=C(C)NC(SCC(=O)Nc2nccs2)=C(C#N)C1c1cccs1 (stereo not given) | i | ? | ? | -16.9 | i
COc1ccccc1CN1C2CCCC1CC(NC(=O)/C=C/c1ccccc1)C2 (stereo not given) | i | -14.7% | -25.0% | -76.6* | i
O=C(c1ccc(S(=O)(=O)Cc2cc(F)ccc2F)c([N+](=O)[O-])c1)N1CCCC1 | i | ? | 20.6µM* | -108.1* | i
SMILES | KB-V1 cytotox | HT1080-NT tox | HT1080 IDH1KD tx | IL1B secr inh | KB-3-1 tox
NNC(=O)c1sccc1OCc1ccc(F)cc1 | ? | 2.8% | 1.9% | 32.4 | i
Cc1nc(N2C(=O)c3oc4ccccc4c(=O)c3C2c2cccc(OCCC(C)C)c2)sc1C (stereo not given) | i | nt | nt | nt | i
Cn1cc(S(=O)(=O)N2CCCC2)cc1C(=O)NCc1ccccc1Cl | i | -19.8% | 2.0% | 0.2 | i
Cn1c(N)c(C(=O)COC(=O)c2cc(S(=O)(=O)N3CCOCC3)ccc2F)c(=O)n(C)c1=O | nt | ? | ? | -105.5* | nt
CCC1CN(C(=O)NCc2ccc(F)cc2)c2cc(Cl)ccc2O1 (stereo not given) | ? | -5.5% | -17.3% | -61.8* | i
CC1CCN(C(=S)c2ccc3c(c2)OCO3)CC1 | i | 4.1% | 12.8% | -12.8 | i
O=C1c2ccccc2S(=O)(=O)c2cc(C(=O)N(c3ccccn3)c3ccccn3)ccc21 | 14.6µM* | 7.8% | 0.9% | 4.0 | i
COc1cc(Br)cc(CNc2ccc(F)c([N+](=O)[O-])c2)c1O | i | -26.1% | ? | -94.7* | i
COc1ccc(Cl)cc1NC(=O)c1oc2ccc(S(=O)(=O)N3CCCCC3)cc2c1C | i | nt | nt | nt | i
C=C1C(=O)OC2C1CCC(C)C1C=CC(=O)C12C (stereo not given) | ? | ? | 20.6µM* | -67.7* | ?
CCOC(=O)c1c(CN(C)C)n(-c2ccc(C)cc2)c2cc(Br)c(O)cc12 | ? | -8.6% | -19.4% | -63.5* | i
COc1ccc(-c2oc(NC(=O)CCl)c(C#N)c2-c2ccc(OC)cc2)cc1 | ? | ? | ? | -93.1* | ?
CCn1c(SCC(=O)N(C)C)nc2cc(S(=O)(=O)N3CCCCC3)ccc21 | 20.6µM* | -5.3% | -1.8% | -22.2 | i
CCOc1ccc(CNC(=O)c2c(C)nn(-c3ccc(F)cc3)c2-n2cccc2)cc1 | 13µM* | nt | nt | nt | ?
CCOC(=O)C1CCN(CC(=O)Nc2cc(S(=O)(=O)N3CCCCC3)ccc2Cl)CC1 | ? | -13.4% | -12.0% | -7.3 | ?
CCOC(=O)[C@]12CCC=C1N(Cc1ccc3c(c1)OCO3)C(=O)[C@H](CC(=O)NCc1cccc3ccccc13)C2 | i | ? | ? | -60.0* | ?
